Values joined by “and” are separate entries in the source; they are usually repeats but may differ in a detail not shown here. Equal entries are not always repeated. The whole screen tested about 5,500 compounds, of which about 2,000 (36%) were called active. Not shown: some 18% with an inconclusive outcome. Rule as the data show it: active = normalized growth mostly below about 0.91 (no sharp cut-off); inconclusive = no clear call, values can overlap the other calls; inactive = mostly above about 0.92. The list shows a part of the results.
Experiment: chemical genetic growth profiling, strain panel (AID 1159580);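 also: tested at 20 µM; growth read once vehicle control cultures reached saturation at 30 °C; 1 = growth at the plate median or of vehicle wells; lower values mean less growth of the strain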
Conditions: S. cerevisiae deletion strains, growth OD

Measured: normalized growth

CN1CC(CNC(=O)OCc2ccccc2)CC2c3cccc4c3c(cn4C)CC21 (stereo not drawn)
inactive: locus YAL013W, strain DEP1, active compounds read low 1.01 | locus YBR021W, strain FUR4, active compounds read low 1.02 | locus YBR229C, strain ROT2, active compounds read low 1 | locus YCL029C, strain bik1, active compounds read low 0.977 | locus YDL035C, strain GPR1, active compounds read low 1.04 | locus YDL074C, strain BRE1, active compounds read low 0.999 | locus YDL101C, strain DUN1, active compounds read low 0.978 | locus YDL185W, strain tfp1, active compounds read low 0.97 | locus YDL192W, strain arf1, active compounds read low 0.993 | locus YDR101C, strain arx1, active compounds read low 0.995 | locus YDR150W, strain NUM1, active compounds read low 0.994 | locus YDR162C, strain NBP2, active compounds read low 1.02 | locus YDR318W, strain mcm21, active compounds read low 0.985 | locus YDR388W, active compounds read low 0.987 | locus YDR502C, strain sam2, active compounds read low 0.941 | locus YEL061C, strain CIN8, active compounds read low 0.992 | locus YER110C, active compounds read low 0.972 | locus YER155C, strain BEM2, active compounds read low 0.991 | locus YER167W, strain BCK2, active compounds read low 1 | locus YGL078C, strain dbp3, active compounds read low 0.995 | locus YGL086W, strain mad1, active compounds read low 0.982 | locus YGL248W, strain PDE1, active compounds read low 0.989 | locus YGR078C, strain PAC10, active compounds read low 0.995 | locus YGR135W, strain pre9, active compounds read low 0.984 | locus YGR252W, strain gcn5, active compounds read low 1.04 | locus YHR030C, strain SLT2, active compounds read low 0.998 and 0.982 | locus YHR079C, strain IRE1 (second series), active compounds read low 0.965 | locus YHR079C, strain IRE1, active compounds read low 0.972 | locus YHR094C, strain hxt1, active compounds read low 0.988 | locus YHR129C, strain ARP1, active compounds read low 0.999 | locus YHR200W, strain rpn10, active compounds read low 0.985 | locus YIL066C, strain RNR3, active compounds read low 1.01 | locus YIL073C, strain SPO22, active compounds read low 0.911 | locus YIL125W, strain kgd1, active compounds read low 1 | locus YIR030C, strain dcg1, active compounds read low 0.986 | locus YJL095W, strain BCK1, active compounds read low 0.957 and 0.968 | locus YJL134W, strain LCB3, active compounds read low 0.995 | locus YJL168C, strain set2, active compounds read low 1 | locus YJL187C, strain SWE1 (second series), active compounds read low 0.973 | locus YJR043C, strain POL32, active compounds read low 1.07 | locus YJR066W, strain TOR1, active compounds read low 0.877 | locus YJR075W, strain HOC1, active compounds read low 0.981 | locus YKL009W, strain mrt4, active compounds read low 0.979 | locus YKL068W, active compounds read low 0.983 | locus YKL085W, strain MDH1 (second series), active compounds read low 0.975 | locus YKL085W, strain MDH1, active compounds read low 0.975 | locus YKR001C, strain vps1, active compounds read low 0.996 | locus YLR039C, strain RIC1, active compounds read low 0.988 | locus YLR058C, strain SHM2, active compounds read low 0.988 | locus YLR102C, strain apc9, active compounds read low 0.986 | locus YLR113W, strain HOG1, active compounds read low 1.03 | locus YLR262C, strain YPT6, active compounds read low 0.998 | locus YLR268W, strain sec22, active compounds read low 0.986 | locus YLR330W, strain CHS5, active compounds read low 0.993 | locus YLR342W, strain FKS1 (second series), active compounds read low 1.07 | locus YLR371W, strain rom2, active compounds read low 0.992 | locus YLR418C, strain cdc73, active compounds read low 1.01 | locus YML016C, strain PPZ1, active compounds read low 0.999 | locus YML032C, strain rad52, active compounds read low 0.998 | locus YML124C, strain tub3, active compounds read low 1 | locus YMR078C, strain ctf18, active compounds read low 0.983 | locus YMR223W, strain ubp8, active compounds read low 0.979 | locus YMR263W, strain SAP30, active compounds read low 0.979 | locus YMR307W, strain GAS1, active compounds read low 1.16 | locus YNL067W, strain RPL9B, active compounds read low 0.96 | locus YNL153C, strain GIM3, active compounds read low 0.981 | locus YNL183C, strain NPR1, active compounds read low 0.879 | locus YNL233W, strain BNI4, active compounds read low 0.986 | locus YNL250W, strain rad50, active compounds read low 0.971 | locus YNL271C, strain bni1, active compounds read low 0.992 | locus YNL298W, strain CLA4, active compounds read low 0.99 | locus YNL307C, strain MCK1, active compounds read low 0.985 | locus YNR052C, strain pop2, active compounds read low 0.975 | locus YOL012C, strain htz1 0.968 | locus YOL147C, strain pex11, active compounds read low 0.989 | locus YOR061W, strain CKA2, active compounds read low 0.994 | locus YOR069W, strain VPS5, active compounds read low 0.997 | locus YOR136W, strain idh2, active compounds read low 0.98 | locus YOR144C, strain elg1, active compounds read low 1.01 | locus YOR184W, strain ser1, active compounds read low 1 | locus YOR231W, strain MKK1, active compounds read low 0.991 | locus YOR316C, strain cot1, active compounds read low 0.979 | locus YPL256C, strain CLN2, active compounds read low 0.986 | locus YPR119W, strain clb2, active compounds read low 0.981 | locus YPR141C, strain kar3, active compounds read low 0.988 | locus YPR163C, strain tif3, active compounds read low 1 | locus YPR167C, strain met16, active compounds read low 0.991 | strain wtn01, active compounds read low 1.01

Source: PubChem BioAssay AID1159580 (chemical genetic matrix, 2015)
